Assay [1] has as its target POU1 (OCT1 POU domain) (human, UniProt P14859 260-458). Nature of the assay: EMSA-SELEX-seq; no BOB1; 20 mM Tris-HCl pH 7.6, 140 mM NaCl, 10% glycerol, 0.5 mM EDTA, 0.05% Triton X-100, 0.1 mg/mL BSA, 0.1 mg/mL poly(dI-dC), 5 mM DTT, room temperature, 20 min; high values mean tight binding. To be noted: protein: recombinant; dsDNA, one strand shown. In a few lines:
(§1)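 Binding preference is reported as the percentage of sequenced 8-mers that match a motif pattern. Tagged POU-domain proteins were made in E. coli BL21, purified under denaturing conditions and renatured. A 30 ng portion was combined with 300 ng of a PCR-amplified double-stranded random 35-nt library, with or without 28 ng coactivator protein, in 20 μL Tris–HCl pH 7.6 binding buffer for 20 min at RT. Complex bands were excised from native 6% PAGE, eluted and PCR-amplified over four rounds before Illumina sequencing.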
In general terms: A gel shift assay detects complexes by their altered migration in electrophoresis.

Assay [2] has as its target T1, POU2 (OCT2 POU domain) (human, UniProt P09086 175-386).
T1 sequence: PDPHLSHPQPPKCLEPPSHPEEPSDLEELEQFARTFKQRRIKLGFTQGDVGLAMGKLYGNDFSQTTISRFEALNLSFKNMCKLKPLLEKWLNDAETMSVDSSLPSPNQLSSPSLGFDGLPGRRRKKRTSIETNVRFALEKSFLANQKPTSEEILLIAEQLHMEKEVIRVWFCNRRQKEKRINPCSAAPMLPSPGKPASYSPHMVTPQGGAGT
Described as above. The conditions noted are these: protein: recombinant; dsDNA, one strand shown. The essentials: as §1

Assay [3] addresses POU1 (OCT1 POU domain);BOB1 (OBF1, OCA-B) (human;human, UniProt P14859;Q16633 260-458;1-256, |). Nature of the assay: EMSA-SELEX-seq; with BOB1 (ternary complex band); 20 mM Tris-HCl pH 7.6, 140 mM NaCl, 10% glycerol, 0.5 mM EDTA, 0.05% Triton X-100, 0.1 mg/mL BSA, 0.1 mg/mL poly(dI-dC), 5 mM DTT, room temperature, 20 min; high values mean tight binding. To be noted: protein: recombinant;recombinant; copies: 1;1; dsDNA, one strand shown. The essentials: as §1

In assay [4] the target is T2, POU2 (OCT2 POU domain);BOB1 (OBF1, OCA-B) (human;human, UniProt P09086;Q16633 175-386;1-256, |).
T2 sequence 1: T1 sequence
T2 sequence 2: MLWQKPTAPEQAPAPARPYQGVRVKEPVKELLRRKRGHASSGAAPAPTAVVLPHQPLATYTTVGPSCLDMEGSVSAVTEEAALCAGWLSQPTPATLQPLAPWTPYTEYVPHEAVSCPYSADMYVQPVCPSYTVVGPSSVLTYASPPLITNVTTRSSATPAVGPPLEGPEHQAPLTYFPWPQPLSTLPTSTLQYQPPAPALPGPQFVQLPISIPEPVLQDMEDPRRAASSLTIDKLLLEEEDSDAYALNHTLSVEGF
The description is as above. To be noted: protein: recombinant;recombinant; copies: 1;1; dsDNA, one strand shown. The essentials: as §1

Sequence of POU1 (OCT1 POU domain) (P14859 260-458): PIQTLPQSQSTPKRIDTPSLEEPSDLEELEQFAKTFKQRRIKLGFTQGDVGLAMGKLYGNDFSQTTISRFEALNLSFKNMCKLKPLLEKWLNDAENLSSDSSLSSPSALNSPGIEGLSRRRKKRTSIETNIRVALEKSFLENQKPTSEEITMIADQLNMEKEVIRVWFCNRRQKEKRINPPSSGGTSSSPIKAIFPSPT

ATACCAAG: the binding signal in assay [1] was 0.0252 % of ANNNNAAN 8-mers; in assay [2], 0.0334 % of ANNNNAAN 8-mers; in assay [3], 0.0238 % of ANNNNAAN 8-mers; in assay [4], 0.0305 % of ANNNNAAN 8-mers.
Take ACCTGAAC: the binding signal in assay [1] is 0.021 % of ANNNNAAN 8-mers; in assay [3], 0.0113 % of ANNNNAAN 8-mers; in assay [4] it was 0.0215 % of ANNNNAAN 8-mers.
For AGGATAAG, the binding signal in assay [1] was 0.0496 % of ANNNNAAN 8-mers; in assay [2] it was 0.0558 % of ANNNNAAN 8-mers; in assay [3], 0.0523 % of ANNNNAAN 8-mers; in assay [4], 0.0479 % of ANNNNAAN 8-mers.
For AGCTGAAC, the binding signal in assay [1] is 0.0156 % of ANNNNAAN 8-mers; in assay [2], 0.0196 % of ANNNNAAN 8-mers; in assay [3], 0.0176 % of ANNNNAAN 8-mers; in assay [4], 0.019 % of ANNNNAAN 8-mers.
ACGAAAAG: the binding signal in assay [1] was 0.032 % of ANNNNAAN 8-mers; in assay [2] it was 0.0368 % of ANNNNAAN 8-mers; in assay [3], 0.046 % of ANNNNAAN 8-mers; in assay [4], 0.0413 % of ANNNNAAN 8-mers.
The like results for ACGAGAAA were, in that order, 0.0381 % of ANNNNAAN 8-mers, 0.0437 % of ANNNNAAN 8-mers, 0.0355 % of ANNNNAAN 8-mers and 0.038 % of ANNNNAAN 8-mers.
For ATGTCAAC, in that order: 0.0214 % of ANNNNAAN 8-mers, 0.023 % of ANNNNAAN 8-mers, 0.0273 % of ANNNNAAN 8-mers and 0.0215 % of ANNNNAAN 8-mers.
The like results for ACAGCAAA were, in that order, 0.0248 % of ANNNNAAN 8-mers, 0.0213 % of ANNNNAAN 8-mers, 0.0359 % of ANNNNAAN 8-mers and 0.0347 % of ANNNNAAN 8-mers.
In the case of ATCGAAAC, the binding signal in assay [1] is 0.0275 % of ANNNNAAN 8-mers; in assay [2], 0.0236 % of ANNNNAAN 8-mers; in assay [3] it was 0.0316 % of ANNNNAAN 8-mers; in assay [4] it was 0.0215 % of ANNNNAAN 8-mers.
For ATTTGAAA, in that order: 0.142 % of ANNNNAAN 8-mers, 0.0995 % of ANNNNAAN 8-mers, 0.178 % of ANNNNAAN 8-mers and 0.0933 % of ANNNNAAN 8-mers.
Turning to ATCAAAAG, the binding signal in assay [1] was 0.045 % of ANNNNAAN 8-mers; in assay [2], 0.0414 % of ANNNNAAN 8-mers; in assay [3] it was 0.0581 % of ANNNNAAN 8-mers; in assay [4] it was 0.0388 % of ANNNNAAN 8-mers.
With ATCAGAAG, the binding signal in assay [1] is 0.0271 % of ANNNNAAN 8-mers; in assay [2], 0.0363 % of ANNNNAAN 8-mers; in assay [3] it was 0.0359 % of ANNNNAAN 8-mers; in assay [4] it was 0.033 % of ANNNNAAN 8-mers.
For AATGCAAA, in that order: 1.36 % of ANNNNAAN 8-mers, 1.1 % of ANNNNAAN 8-mers, 2.58 % of ANNNNAAN 8-mers and 3.21 % of ANNNNAAN 8-mers.
For AAACCAAG, in that order: 0.0233 % of ANNNNAAN 8-mers, 0.0161 % of ANNNNAAN 8-mers, 0.0293 % of ANNNNAAN 8-mers and 0.0198 % of ANNNNAAN 8-mers.
Consider AACGGAAG, for which the binding signal in assay [1] was 0.0168 % of ANNNNAAN 8-mers; in assay [2], 0.0259 % of ANNNNAAN 8-mers; in assay [3], 0.0164 % of ANNNNAAN 8-mers; in assay [4], 0.0206 % of ANNNNAAN 8-mers.
In the case of AAGGCAAA, the binding signal in assay [1] was 0.222 % of ANNNNAAN 8-mers; in assay [2], 0.117 % of ANNNNAAN 8-mers; in assay [3] it was 0.443 % of ANNNNAAN 8-mers; in assay [4], 0.278 % of ANNNNAAN 8-mers.
For AGATAAAA, in that order: 0.0542 % of ANNNNAAN 8-mers, 0.057 % of ANNNNAAN 8-mers, 0.0597 % of ANNNNAAN 8-mers and 0.0462 % of ANNNNAAN 8-mers.
For the sequence AGTTCAAT, the binding signal in assay [1] was 0.0446 % of ANNNNAAN 8-mers; in assay [2], 0.0432 % of ANNNNAAN 8-mers; in assay [3], 0.046 % of ANNNNAAN 8-mers; in assay [4] it was 0.0421 % of ANNNNAAN 8-mers.
Take ACAGGAAC: the binding signal in assay [1] was 0.0244 % of ANNNNAAN 8-mers; in assay [2], 0.0265 % of ANNNNAAN 8-mers; in assay [3], 0.0222 % of ANNNNAAN 8-mers; in assay [4], 0.0239 % of ANNNNAAN 8-mers.
For the sequence AACCCAAT, the binding signal in assay [1] was 0.0206 % of ANNNNAAN 8-mers; in assay [2], 0.019 % of ANNNNAAN 8-mers; in assay [3] it was 0.0273 % of ANNNNAAN 8-mers; in assay [4], 0.0223 % of ANNNNAAN 8-mers.
Turning to AATACAAT, the binding signal in assay [1] is 0.0797 % of ANNNNAAN 8-mers; in assay [2], 0.107 % of ANNNNAAN 8-mers; in assay [3] it was 0.0663 % of ANNNNAAN 8-mers; in assay [4] it was 0.0982 % of ANNNNAAN 8-mers.
The like results for ACACGAAG were, in that order, 0.0206 % of ANNNNAAN 8-mers, 0.0196 % of ANNNNAAN 8-mers, 0.0176 % of ANNNNAAN 8-mers and 0.0157 % of ANNNNAAN 8-mers.
The like results for ATTGAAAA were, in that order, 0.09 % of ANNNNAAN 8-mers, 0.076 % of ANNNNAAN 8-mers, 0.0925 % of ANNNNAAN 8-mers and 0.0627 % of ANNNNAAN 8-mers.
For ATCTTAAT, the binding signal in assay [1] was 0.126 % of ANNNNAAN 8-mers; in assay [2], 0.176 % of ANNNNAAN 8-mers; in assay [3], 0.103 % of ANNNNAAN 8-mers; in assay [4], 0.135 % of ANNNNAAN 8-mers.
For AGACAAAG, in that order: 0.0404 % of ANNNNAAN 8-mers, 0.0374 % of ANNNNAAN 8-mers, 0.0558 % of ANNNNAAN 8-mers and 0.0248 % of ANNNNAAN 8-mers.
As to AGCCAAAA, the binding signal in assay [1] was 0.0355 % of ANNNNAAN 8-mers; in assay [2] it was 0.038 % of ANNNNAAN 8-mers; in assay [3], 0.0499 % of ANNNNAAN 8-mers; in assay [4], 0.0305 % of ANNNNAAN 8-mers.
The like results for ACGCCAAT were, in that order, 0.0137 % of ANNNNAAN 8-mers, 0.0184 % of ANNNNAAN 8-mers, 0.0195 % of ANNNNAAN 8-mers and 0.0256 % of ANNNNAAN 8-mers.
Consider AGACTAAA, for which the binding signal in assay [1] was 0.0374 % of ANNNNAAN 8-mers; in assay [2], 0.0443 % of ANNNNAAN 8-mers; in assay [3], 0.0297 % of ANNNNAAN 8-mers; in assay [4], 0.0289 % of ANNNNAAN 8-mers.
The like results for ACTCTAAC were, in that order, 0.013 % of ANNNNAAN 8-mers, 0.015 % of ANNNNAAN 8-mers, 0.0187 % of ANNNNAAN 8-mers and 0.0182 % of ANNNNAAN 8-mers.
Regarding AGCGTAAA, the binding signal in assay [1] is 0.0427 % of ANNNNAAN 8-mers; in assay [2], 0.0455 % of ANNNNAAN 8-mers; in assay [3] it was 0.0347 % of ANNNNAAN 8-mers; in assay [4], 0.0396 % of ANNNNAAN 8-mers.
In the case of AGGAGAAG, the binding signal in assay [1] is 0.045 % of ANNNNAAN 8-mers; in assay [2], 0.0472 % of ANNNNAAN 8-mers; in assay [3] it was 0.0507 % of ANNNNAAN 8-mers; in assay [4] it was 0.0438 % of ANNNNAAN 8-mers.
For AAGATAAC, the binding signal in assay [1] was 0.0248 % of ANNNNAAN 8-mers; in assay [2], 0.0334 % of ANNNNAAN 8-mers; in assay [3], 0.0285 % of ANNNNAAN 8-mers; in assay [4], 0.0388 % of ANNNNAAN 8-mers.

The values above are taken from article PMC10812921, “Transcriptional Coactivator BOB1 (OBF1, OCA-B) Modulates the Specificity of DNA Recognition by the POU-Domain Factors OCT1 and OCT2 in a Monomeric Configuration”.
